From ChEMBL document CHEMBL3988442, “University of Dundee, Small-Polar-MMV Screening Library” (2021)
Out of some 69,000 compounds screened, about 950 (1.4%) showed an effect of 50% or more. Many of the other results were omitted from the sample, so strong results are more common in it than they were.

system: Mycobacterium tuberculosis; assay: Cornell M. t heat shock assay; type: functional, organism-based; design: dose or concentration left out as unconfirmed; further: in the data most compounds retested in dose-response had high values

Row | SMILES | Percent Effect
1 | CCN1CCC2(CCN(Cc3ccc(OC)cc3)CC2)C1=O.O=C(O)C(F)(F)F | -24.62%
2 | CC(C)c1noc(CS(=O)(=O)CC(=O)NCc2cccs2)n1 | 58.74%
3 | CCc1cc2cc(OC)c(OC)cc2nc1SCCN1CCCCC1.Cl | -12.6%
4 | CN(C)CC(=O)N1CCC2(CC1)CN(Cc1cccnc1)C(=O)CO2 | -16.01%
5 | CCn1cc(CN(C)S(=O)(=O)c2cnn(CC)c2C)c(C)n1 | 95.67%
6 | CC(C)(C)c1ncc(CNc2ccccc2Cn2cncn2)s1 | -19.95%
7 | CC(C)CC(=O)N1CC(=O)N(Cc2ccco2)CC(O)C1 (stereo unspecified) | 14.12%
8 | C1CCC(CN2Cc3nnn(CC4CC4)c3C(COCC3CC3)C2)C1.O=C(O)C(F)(F)F (stereo unspecified) | 40.48%
9 | Cc1noc(C)c1CCC(=O)N1CCN(CCn2cncn2)CC1 | 78.74%
10 | Cc1ccc(C(=O)N2CC(=O)N(Cc3ccco3)CC(O)C2)cc1 (stereo unspecified) | 34.47%
11 | Cc1nc(CN2CCCCC2Cn2cccn2)nc2ccccc12 (stereo unspecified) | 49.4%
12 | c1ccc(-c2cc(CN3C[C@H]4CC[C@H]3C4)on2)cc1 | 7.341%
13 | CN(C)CCN(C(=O)Cc1ccc2c(c1)OCCO2)C1CCN(C)CC1.O=C(O)CC(O)(CC(=O)O)C(=O)O | -33.14%
14 | O=C(NC1CC1)C1=CC2(CCN(CC3CC3)CC2)c2ccccc21.O=C(O)C(F)(F)F | -12.48%
15 | Cc1nn(C)c2nc(-c3ccccn3)nc(NCCC3CCCN3C)c12 (stereo unspecified) | -21.22%
16 | Cc1noc(C)c1CN1CCN(C(=O)CCn2cncn2)CC1 | -3.616%
17 | O=C(NCCCN1CCCC1=O)c1ccc(-n2ccc3ccccc32)s1 | 22.37%
18 | Cc1cc2nc(C(C)C)cc(NCCc3cccn3C)n2n1 | 51.31%
19 | Cn1cc(C2CC(=O)NC23CCN(C(=O)Cc2ccccn2)CC3)cn1.O=C(O)C(F)(F)F (stereo unspecified) | -20.75%
20 | Cn1cc(C2CCCN2CCCn2c(=O)oc3ccccc32)cn1 (stereo unspecified) | -2.71%
21 | Cc1ccc2[nH]c(CN(C)Cc3n[nH]c4c3CCC4)nc2c1 | 98.03%
22 | O=C(O)C(F)(F)F.O=S(=O)(c1cccs1)N1CC[C@H](O)[C@@H]1Cc1ccncc1 | -2.198%
23 | COCC(=O)NC(C)Cc1ccc(Br)cc1 (stereo unspecified) | 38.61%

Row | SMILES | Percent Effect
24 | c1cnn(CCN2CCOC(Cn3cccn3)C2)c1 (stereo unspecified) | -7.25%
25 | Cc1ccc(-c2nc(CN3CCn4c(C)nnc4C3)cs2)o1 | -2.255%
26 | COCCN1C(=O)C2(CCN(CC3CC3)CC2)c2ccccc21.O=C(O)C(F)(F)F | 22.29%
27 | CC(C)(C)c1nc(CN2CCCC2c2nnc3ccccn23)no1 (stereo unspecified) | 0.5342%
28 | Cc1nc(N2CCOCC2)nc2c1CCN(Cc1cccnc1)CC2.O=C(O)C(F)(F)F | 5.04%
29 | Cc1ccc(CN2CC[C@H]3OCC[C@@H](C(=O)N4CCCCO4)[C@@H]3C2)o1.O=C(O)C(F)(F)F | -16.6%
30 | CCOCC(=O)Nc1nccn1Cc1ccc(Br)cc1 | 106.8%
31 | Nc1nc(CN2CCCC2Cn2cncn2)nc2ccccc12 (stereo unspecified) | -4.506%
32 | CC(C)(C)Nc1c(C2CCCN(C(=O)C3CC3)C2)nc2ccccn12.Cl (stereo unspecified) | -26.51%
33 | Cl.NCc1ccc(Oc2ccc(F)c(F)c2)cc1C(F)(F)F | 1.199%
34 | CCCn1c(NCCc2ccccc2)nc2c(C)nn(C)c2c1=O | 22.06%
35 | Cc1nc(-c2ccc(CNS(=O)(=O)N(C)C)cc2)ccc1C(N)=O | 10.37%
36 | COc1cc([C@@H]2N[C@H](c3nccs3)Cc3ccsc32)cc(OC)c1OC | -5.187%
37 | Cc1cccc(CN2CCCC2c2cncc(Nc3nncs3)n2)c1 (stereo unspecified) | 96.91%
38 | COCCN1CCC2(CC1)C(=O)Nc1ccc(C(=O)NC(C)C)cc12.O=C(O)C(F)(F)F | -30.6%
39 | COC1COC2(CCN(Cc3ccc(Cl)cc3)CC2)C1.O=C(O)C(F)(F)F (stereo unspecified) | -23.85%
40 | Cc1cccc(CN2CCCC3(CCN(C4CCSCC4)C3)C2=O)c1 (stereo unspecified) | 68.24%
41 | CN(C)Cc1ccc(C(=O)N2CCCC(COc3ccc(F)cc3)C2)o1 (stereo unspecified) | 1.225%
42 | Cc1nc(C)n(CC2CCCN2Cc2cn3c(C)cccc3n2)n1 (stereo unspecified) | -6.121%
43 | CC1CN(Cc2nccn2C)CCN1c1ccc2nncn2n1 (stereo unspecified) | -15.38%
44 | Cn1cc(NC(=O)CCc2ccsc2)ccc1=O | 27.26%
45 | CN(C)CCOCc1cncc2c1CCN(C1CCOCC1)C2.O=C(O)C(F)(F)F.O=C(O)C(F)(F)F.O=C(O)C(F)(F)F | 38.62%
46 | CN(C)C(=O)C1(C)CN(Cc2cn(C)c3ccc(F)cc23)CCO1 (stereo unspecified) | 64.53%

Row | SMILES | Percent Effect
47 | Cc1cc(C)c2[nH]c(C)c(CC(=O)N(C)CCN(C)C)c2c1.O=C(O)CC(O)(CC(=O)O)C(=O)O | -5.156%
48 | COc1cccc(-c2nc(CNCCc3cccnc3)cs2)c1 | -0.6336%
49 | O=C(CCc1ccccc1)NCC1CCN(Cc2ccsc2)CC1 | -20.67%
50 | CC(C)c1noc(CS(=O)(=O)CC(=O)NCC(F)(F)F)n1 | 45.89%
51 | CC(N)Cc1ccccc1Sc1ccccc1.O=C(O)/C=C\C(=O)O (stereo unspecified) | 31.83%
52 | CN(C)C(=O)[C@@H]1C[C@@H]2CCN(Cc3nccs3)C[C@@H]2O1.O=C(O)C(F)(F)F | -1.901%
53 | Cc1cnn(CC2CCCN2Cc2ncc(-c3ccc(F)cc3)o2)c1 (stereo unspecified) | -10.3%
54 | COc1ccc(-c2cc3cccn(CC(=O)N4CCOCC4)c-3n2)cc1 | -34.2%
55 | CN(Cc1ncc(-c2ccccc2)o1)CC1CCCN1c1cccnn1 (stereo unspecified) | 0.462%
56 | NC(=O)NC(=O)CCN1CCN(c2nccs2)CC1 | 101.5%
57 | CN(C)CCNC(=O)c1ccc2ccc(N(C)CC3CC3)n2c1 | -34.83%
58 | O=C(O)C(F)(F)F.O=C(c1ccc(F)cc1)N1C[C@@H]2COC[C@]2(COc2cccnc2)C1 | 37.91%
59 | CSc1nc(N)c2c(n1)N=C1COC(O)=C1C2c1cccc(O)c1 (stereo unspecified) | 4.116%
60 | CC(C)NC(=O)N1CCc2ncc(CN3CCOCC3)n2CC1.O=C(O)C(F)(F)F | -16.24%
61 | O[C@@H]1CN(c2cnc3ccccc3n2)CC[C@H]1c1ccc2c(c1)OCO2 | 107.1%
62 | Br.COc1ccc(C(=O)CN(C2=NCCCCC2)c2ccccc2)cc1 | 22.41%
63 | CC(=O)N1N=C(c2ccccc2)OC1C(=O)NCCc1ccc(C)cc1 (stereo unspecified) | 30.4%
64 | CCN1CCOCC2(CCCN(C(=O)c3conc3C)C2)C1.O=C(O)C(F)(F)F (stereo unspecified) | -3.777%
65 | CN1CCc2nc(C3CCCN(C(=O)CC4CCCCC4)C3)ncc2C1 (stereo unspecified) | -14.45%
66 | Cl.NC(=O)COc1ccc(CNCc2cc(F)ccc2F)cc1 | -36.29%
67 | COc1cc(CNC(C)Cn2cccn2)cc(OC)c1 (stereo unspecified) | -10.57%
68 | CCCn1cc(-c2ccnc(NC3CCc4ccccc43)n2)c(C)n1 (stereo unspecified) | 18.89%
69 | COc1ccccc1N1CCC(CNCc2cccc(O)c2)C1 (stereo unspecified) | 14.53%

Row | SMILES | Percent Effect
70 | Cc1cc(=O)n(CC(=O)NCCC(C)C)c(-c2cccc(Cl)c2)n1 | 9.879%
71 | O=C1CN(Cc2nnc(-c3ccc(Br)o3)o2)CCN1 | 51.83%
72 | CCCNC(=O)Cn1c(C)nn(C(C)(C)C)c1=O | 11.09%
73 | CCc1nnc2n1CC(CNCC1CCCC1)CC2 (stereo unspecified) | -14.79%
74 | CC(=O)c1c(C)nn(CC(=O)Nc2ccc(Br)cc2)c1C | 105.9%
75 | Cc1nc(C2CCNCC2)cc(N(C)Cc2cc3cc(F)ccc3[nH]2)n1 | 81.43%
76 | CN(C)C1CCN(C(=O)c2cc(-c3ccn(C)n3)n3ccccc23)CC1.O=C(O)C(F)(F)F | 44.75%
77 | CN(Cc1cc2n(n1)CCNC2)Cc1n[nH]c2c1CCC2 | -1.948%
78 | COc1ccc(-c2nc(CNC(C)Cn3cccn3)cs2)cc1 (stereo unspecified) | 58.05%
79 | CN(C)C(=O)N1CCC2(CC1)CN(Cc1ccccn1)C(=O)CO2.O=C(O)C(F)(F)F | -0.5573%
80 | O=C1C[C@H]2CC[C@@H](CN1)N2C1CCSCC1 | 14.33%
81 | COc1cc(NCC(c2ccccn2)N(C)C)ncn1 (stereo unspecified) | 7.48%
82 | Clc1cccc(N2CCC(NCc3cc[nH]n3)C2)c1 (stereo unspecified) | -2.653%
83 | Cl.Cl.O=C([C@H]1CCCN1)N1CC2(CCNCC2)c2cc(Cl)ccc21 | -22.31%
84 | O=S1(=O)C[C@@H]2[C@H](C1)N(Cc1cc(Cl)cc(Cl)c1)CCN2CC1CC1 | 99.37%
85 | CCOCC1CN(Cc2ccoc2)Cc2nn(C)cc21.O=C(O)C(F)(F)F (stereo unspecified) | -18.76%
86 | CCc1nccn1-c1cccc(C2CCCN2)n1.Cl.Cl (stereo unspecified) | 8.16%
87 | O=C(Cc1ccccc1F)N1C[C@@H]2COC[C@]2(COc2cccnc2)C1.O=C(O)C(F)(F)F | -4.707%
88 | Cc1ccc(CN2CC[C@H]3OCC[C@@H](C(=O)NC4CC4)[C@@H]3C2)o1.O=C(O)C(F)(F)F | -2.405%
89 | O=C1CC(NCc2ncc[nH]2)CN1CCc1cccc(Cl)c1 (stereo unspecified) | 14%
90 | Cc1cc2c(c(-c3c[nH]c(C)n3)c1)OC(CN)C2 (stereo unspecified) | 1.503%
91 | Fc1ccccc1C(CNc1ccncn1)N1CCCC1 (stereo unspecified) | -9.26%
